Experimental data taken from the supplement of paper PMC9402605.
± gives the standard deviation of the averaged measurements.

system: Caenorhabditis elegans N2; experiment: egg-laying rate relative to DMSO control (M9 buffer background) (fraction of control); higher = more egg-laying; settings: 60 µM, 1 h
Protocol: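 About 20 young-adult wild-type C. elegans (N2) per well in 96-well plates were exposed to 60 uM compound for 1 h at room temperature, either in M9 buffer (to find stimulators) or in 12.3 mM serotonin + 7.7 mM nicotine (NS, to find inhibitors). Eggs per worm per hour were counted by automated imaging and normalised to the mean of proximal DMSO control wells. Values average the primary screen and two retests of the worm-active (wactive) Egl modulators.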

Row | SMILES | egg-laying rate
1 | O=[N+]([O-])c1ccc(N2CCN(CC3CC=CCC3)CC2)cc1 (stereo not given) [wact-47] | 10.6 ± 6.3
2 | O=[N+]([O-])c1ccc(CSc2ccc(Cl)cc2)cc1 [wact-3] | 2.13 ± 0.22
3 | Clc1ccc(-c2cn3ccsc3n2)cc1 [wact-1] | 1.94 ± 0.54
4 | Cc1ccccc1C(=O)NCCSC1CCCCC1 [wact-494] | 1.03 ± 0.24
5 | CCSc1nnc(-c2ccc(Cl)cc2Cl)o1 [wact-4] | 4.56 ± 1.9
6 | COc1ccc(C=Cc2ccccn2)cc1 [wact-622] | 1.19 ± 0.28
7 | O=C(Nc1cccc(Cl)c1)N1CCN(c2ccc([N+](=O)[O-])cc2)CC1 [wact-31] | 2.02 ± 0.75
8 | O=[N+]([O-])c1ccc(N2CCN(CC3CC4C=CC3C4)CC2)cc1 (stereo not given) [wact-46] | 11 ± 6.7
9 | Cc1ccc(-c2cnc(-c3ccncc3)o2)cc1 [wact-23] | 3.94 ± 1.5
10 | CCOc1ccc(C(=O)c2cccs2)cc1 [wact-471] | 2.49 ± 2.2
11 | Cc1ccccc1C(=O)NCCc1ccccc1 [wact-406] | 0.741 ± 0.36
12 | c1csc(-c2cnc3ccccc3n2)c1 [wact-21] | 4.69 ± 1.8
13 | O=C(Nc1ccc(I)cc1)c1ccco1 [wact-27] | 3.06 ± 1.5
14 | Cc1ccn2cc(-c3ccc(F)cc3)nc2c1 [wact-436] | 1.94 ± 0.73
15 | CCCCOC(=O)Nc1ccc([N+](=O)[O-])cc1 [wact-419] | 2.9 ± 0.58
16 | CCc1ccc(-c2cn3ccsc3n2)cc1 [wact-434] | 1.53 ± 0.93
17 | Fc1ccc(-c2cn3ccsc3n2)cc1 [wact-433] | 3.02 ± 1.1
18 | c1ccc(CSc2nnc(-c3ccccc3)o2)cc1 [wact-38] | 8.44 ± 0.94
19 | CCC1CCC(N2CCN(c3ccc([N+](=O)[O-])cc3)CC2)CC1 (stereo not given) [wact-6] | 7.85 ± 2.4
20 | O=[N+]([O-])c1ccc(N2CCc3ccccc3C2)nc1 [wact-421] | 1.83 ± 0.59
21 | O=[N+]([O-])c1ccc(N2CCN(CC3CCCCC3)CC2)cc1 [wact-45] | 4.22 ± 1.8
22 | Brc1cccc(-c2cn3ccccc3n2)c1 [wact-435] | 0.576 ± 0.34
23 | O=C1CC(N2CCN(c3ccc([N+](=O)[O-])cc3)CC2)C(=O)N1c1ccccc1F (stereo not given) [wact-56] | 2.24 ± 0.45
24 | O=[N+]([O-])c1ccc(-n2ccc3ccccc32)cc1 [wact-213] | 2.13 ± 1.5
25 | Ic1cccc(-c2nnc(-c3ccccc3)o2)c1 [wact-51] | 2.92 ± 1.6
